Holding throughout (set-up): species or system human, MV4-11 + K-562 + COLO205 + SK-N-BE2 + OVCAR-8
In assay [1] the test system is ACVR1B. Particulars: read-out: apparent Kd, n = 1.
Assay [2] concerns CIT. Particulars: read-out: apparent Kd, n = 1.
In assay [3] the test system is MAPK14. The note with it: read-out: apparent Kd, n = 1.
Assay [4] deals with CDC42BPB. Particulars: read-out: apparent Kd, n = 1.
Assay [5] has as its system PAK6. The note with it: read-out: apparent Kd, n = 1.
The test system of assay [6] is PKN2. Particulars: read-out: apparent Kd, n = 1.
In assay [7] the test system is PRKCA. The note with it: read-out: apparent Kd, n = 1.
The test system of assay [8] is RPS6KB1. Particulars: read-out: apparent Kd; compound concentrations:100 nM and 1000 nM (sheet 'Samples'); n = 1.
Assay [9] has as its system AURKB. Particulars: read-out: apparent Kd, n = 1.
The subject of assay [10] is TTK. The note with it: read-out: apparent Kd, n = 1.
Assay [11] relates to NUAK2. The note with it: read-out: apparent Kd, n = 1.
Assay [12] relates to PIK3CD. Particulars: read-out: apparent Kd, n = 1.
For assay [13], the system named is RPS6KA3. The note with it: read-out: apparent Kd; compound concentrations: 100 nM and 1000 nM (sheet 'Samples'), CATDS: 9.3639610273777898E-3; n = 1.
Assay [14] has as its system MAP3K11. The note with it: read-out: apparent Kd, n = 1.
Assay [15] relates to EPHB1. The note with it: read-out: apparent Kd; compound concentrations:100 nM and 1000 nM (sheet 'Samples'); n = 1.
For assay [16], the system named is LCK. The note with it: read-out: apparent Kd; compound concentrations:100 nM and 1000 nM (sheet 'Samples'); n = 1.
Assay [17] has as its system PTK6. The note with it: read-out: apparent Kd; compound concentrations:100 nM and 1000 nM (sheet 'Samples'); n = 1.
Setting [18] is: compound concentrations:100 nM and 1000 nM (sheet 'Samples').

Where two headings read alike, the source gives them in different places.

Regarding `Fc1ccc(-c2c(-c3ccncc3)[nH]c3cccnc23)cc1` [RO1153853-000], the potency estimated from few doses was 700 nM in [1] (compound concentrations: 100 nM and 1000 nM (sheet 'Samples'), CATDS: 6.54692284622726E-2); 1750 nM in assay [2] (compound concentrations: 100 nM and 1000 nM (sheet 'Samples'), CATDS: 4.9233992215081297E-2); 308 nM in assay [3] (compound concentrations: 100 nM and 1000 nM (sheet 'Samples'), CATDS: 9.4137479402045199E-2).
As to `CCn1c(-c2nonc2N)nc2c(C#CC(C)(C)O)nc(O[C@@H](CN)c3ccccc3)cc21.O=C(O)C(F)(F)F` [GSK1007102B], the potency estimated from few doses in assay [4] (setting [18]) was 1280 nM; in assay [2] (setting [18]) it was 21.1 nM; in assay [5] (setting [18]) it was 1090 nM; in assay [6] (setting [18]), 390 nM; in assay [7] (setting [18]), 1410 nM; in [8] it was 1890 nM.
`Nc1nc(Nc2ccccc2)cc(-c2ccc3c(N)n[nH]c3c2)n1` [GSK2225749A]: the potency estimated from few doses in [1] (setting [18]) is 293 nM.
With `COc1ccc(Nc2nccc(-c3ccc(NC(=O)c4cc5cc(F)ccc5[nH]4)cc3)n2)cc1` [GSK1229496A], the potency estimated from few doses in [1] (compound concentrations: 100 nM and 1000 nM (sheet 'Samples'), CATDS: 0.38937877773487001) is 643 nM.
Consider `CN(C)CCNC(=O)Nc1ccc(N(C)c2ccnc(Nc3ccc(CS(C)(=O)=O)cc3)n2)cc1.Cl` [GW830900A], for which the potency estimated from few doses in assay [9] (setting [18]) is 387 nM; in assay [10] (setting [18]), 2150 nM.
On to `CCN(CC)Cc1ccc(Nc2nccc(-c3cnn4ncccc34)n2)cc1` [GW780056X], for which the potency estimated from few doses was 1070 nM in assay [11] (compound concentrations: 100 nM and 1000 nM (sheet 'Samples'), CATDS: 2.1304819470262599E-2); 1620 nM in assay [5] (compound concentrations: 100 nM and 1000 nM (sheet 'Samples'), CATDS: 1.8956003976459398E-2).
On to `CS(=O)(=O)Nc1ccc(-c2ccnc3[nH]ccc23)cc1` [GSK993273A], for which the potency estimated from few doses in assay [12] (setting [18]) was 183 nM.
For the molecule `O=C(O)C(F)(F)F.O=c1[nH]ccc2nc(N[C@@H]3CCNC3)nc(Nc3ccc4c(c3)S(=O)(=O)CC4)c12` [GSK2181306A], the potency estimated from few doses in assay [9] (compound concentrations: 100 nM and 1000 nM (sheet 'Samples'), CATDS: 8.4552521896549809E-3) is 1530 nM; in [4] (compound concentrations: 100 nM and 1000 nM (sheet 'Samples'), CATDS: 8.6780352700712906E-3), 1380 nM; in [11] (compound concentrations: 100 nM and 1000 nM (sheet 'Samples'), CATDS: 1.3760463216936501E-2), 376 nM; in assay [5] (compound concentrations: 100 nM and 1000 nM (sheet 'Samples'), CATDS: 8.7541295114789697E-3) it was 1330 nM; in [7] (compound concentrations: 100 nM and 1000 nM (sheet 'Samples'), CATDS: 1.32180266874378E-2), 412 nM; in assay [13], 1050 nM.
Consider `c1ccc(-c2n[nH]cc2Nc2ccnc3ccccc23)nc1` [GW694077X], for which the potency estimated from few doses is 148 nM in assay [12] (compound concentrations: 100 nM and 1000 nM (sheet 'Samples'), CATDS: 5.6537253255213298E-2); 2310 nM in [6] (compound concentrations: 100 nM and 1000 nM (sheet 'Samples'), CATDS: 2.23851306081322E-2).
As for `O=C(O)C(F)(F)F.O=c1[nH]ccc2nc(N[C@@H]3CCNC3)nc(Nc3cc(Cl)cc(Cl)c3)c12` [GSK2188764A], the potency estimated from few doses in [4] (setting [18]) was 1870 nM; in assay [14] (setting [18]), 813 nM; in assay [5] (setting [18]), 538 nM; in assay [7] (setting [18]) it was 905 nM; in assay [8], 1520 nM.
For the molecule `COc1cc(Nc2nccc(-c3cnn4ncccc34)n2)cc(OC)c1` [GW801372X], the potency estimated from few doses is 1660 nM in assay [14] (compound concentrations: 100 nM and 1000 nM (sheet 'Samples'), CATDS: 1.8293530288082401E-2); 135 nM in [12] (compound concentrations: 100 nM and 1000 nM (sheet 'Samples'), CATDS: 4.4256260948390198E-2).
With `CS(=O)(=O)CCn1c(=O)c(Oc2ccc(F)cc2F)cc2cnc(NC3CCOCC3)nc21` [RO5027956-000], the potency estimated from few doses in assay [15] was 892 nM; in assay [16] it was 1160 nM; in assay [14] (setting [18]) it was 1930 nM; in [3] (setting [18]), 17.9 nM; in [17], 1310 nM.
On to `Cl.Cl.NC(CNC(=O)c1cc(Br)c(-c2ccnc3[nH]ccc23)s1)c1ccccc1.NC(CNC(=O)c1cc(Br)c(-c2ccnc3[nH]ccc23)s1)c1ccccc1` (stereo not shown) [GSK1322949A], for which the potency estimated from few doses in [4] (compound concentrations: 100 nM and 1000 nM (sheet 'Samples'), CATDS: 4.7345157694920897E-2) was 499 nM; in assay [11] (compound concentrations: 100 nM and 1000 nM (sheet 'Samples'), CATDS: 3.0654913086493301E-2) it was 1150 nM.
For `Cc1cccc(Nc2nc(N[C@H]3CCNC3)ncc2C(N)=O)c1.Cl` [GSK2197149A], the values for the potency estimated from few doses in assay [14] (setting [18]), in assay [12] (setting [18]) and in [7] (setting [18]) were 1330 nM, 10.5 nM and 437 nM, respectively.
Regarding `CCn1c(-c2cccnc2O)nc2cnccc21` [SB-736715], the potency estimated from few doses in assay [1] (compound concentrations: 100 nM and 1000 nM (sheet 'Samples'), CATDS: 1.8200726561527599E-2) is 889 nM; in [12] (compound concentrations: 100 nM and 1000 nM (sheet 'Samples'), CATDS: 9.8292238183885799E-2), 84.5 nM; in assay [10] (compound concentrations: 100 nM and 1000 nM (sheet 'Samples'), CATDS: 1.5814183064690599E-2) it was 1160 nM.
With `NCC(NC(=O)c1cc(-c2cn[nH]c2)c(-c2ccnc3[nH]ccc23)s1)c1ccccc1.NCC(NC(=O)c1cc(-c2cn[nH]c2)c(-c2ccnc3[nH]ccc23)s1)c1ccccc1.O=C(O)C(F)(F)F.O=C(O)C(F)(F)F` (stereo not shown) [GSK1325775A], the potency estimated from few doses in [1] (compound concentrations: 100 nM and 1000 nM (sheet 'Samples'), CATDS: 3.7153250837812998E-2) is 1020 nM; in assay [4] (compound concentrations: 100 nM and 1000 nM (sheet 'Samples'), CATDS: 0.23472145831324301) it was 29.3 nM; in assay [2] (compound concentrations: 100 nM and 1000 nM (sheet 'Samples'), CATDS: 4.2305109651231403E-2) it was 719 nM; in assay [6] (compound concentrations: 100 nM and 1000 nM (sheet 'Samples'), CATDS: 3.8123557619569197E-2), 949 nM.
`CC(C)Oc1ccc2c(-c3ccnc(Nc4ccc(N5CCN(C)CC5)cc4)n3)cnn2n1` [GW696155X]: the potency estimated from few doses in assay [11] (setting [18]) was 600 nM.
Turning to `CNc1cc(-c2ccc3c(N)n[nH]c3c2)nc(N)n1` [GSK2224810A], the figures for the potency estimated from few doses in assay [1] (setting [18]), in assay [15] and in [12] (setting [18]) were 361 nM, 1180 nM and 83.4 nM, respectively.
